Calls of active or inactive are those of the source.

In the first assay the test system is PRMT1 (protein arginine N-methyltransferase 1). The assay is described as follows: PRMT1 binders on small-molecule microarrays, primary screen, biochemical, small-molecule microarray, 635 nm fluorescence (AID 1088).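 Note: binding of Prmt1 protein to compounds spotted on small-molecule microarray slides.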 The conditions noted are these: small-molecule microarray binding, higher = more signal.
Consider `O[C@@H](Cc1ccccc1)[C@@H](/C=C/C1CC1)N(CC#Cc1ccccc1)Cc1cccc(Cl)c1`, for which the composite z-score was -0.235.

For the compound `CCOC(=O)C[C@H]1[C@H](OC(=O)c2ccccc2-c2ccccc2)[C@@H](NC(=O)c2ccc(-c3ccccc3)cc2)c2cc(OCCCO)ccc2N1C(=O)c1ccc2ccccc2n1`, the composite z-score worked out at 1.02.

Consider `CN(C)c1ccc(C(O)C2C=CC3C(=O)N(c4ccccc4)C(=O)C3N2Nc2ccc([N+](=O)[O-])cc2)cc1` (centres undefined), for which the composite z-score was determined as 1.44.

In turn, `COC(=O)[C@@]1(Cc2ccc(OC)cc2)[C@H]2c3cc(C(=O)N4CCCC4)n(Cc4c(-c5ccccc5)noc4C)c3C[C@H]2CN1C(=O)c1ccccc1` displayed a composite z-score of 0.525.

`COc1ccc(-c2nc(-c3ccccc3)c3c(c2C)CO[Si]3(C(C)C)C(C)C)cn1` returned a composite z-score of 0.569.

In turn, `O=C1O[C@@H](c2ccccc2)[C@@H](c2ccccc2)N2[C@@H](c3ccc(O)cc3)[C@]3(C(=O)Nc4ccc(C#CC5=CCCCC5)cc43)[C@@H](C(=O)NC[C@H](O)c3ccccc3)[C@H]12` registered a composite z-score of 1.54.

Compound `CO[C@H]1O[C@H](CO)[C@@H](OC(=O)Nc2ccccc2-c2ccccc2)[C@H](OC(=O)Nc2ccc3c(c2)OCO3)[C@H]1OC(=O)Nc1ccc2c(c1)OCO2` came in with a composite z-score of 1.53.

Regarding `COC(=O)[C@@]1(Cc2ccc(F)cc2)[C@H]2c3cc(C(=O)N4CCCC4)n(CCN4CNCC4=O)c3C[C@H]2CN1C(=O)c1ccccc1`, the composite z-score came out at 1.2.

Regarding `CN(C)CCCNC(=O)[C@@H]1c2ccccc2C(=O)N(Cc2ccccc2Cl)[C@H]1c1ccc(CO)cc1`, the composite z-score is 0.226.

Tested on in a further assay: not listed separately
The assay is described as follows: yeast growth modulation, basal conditions, primary screen, YJM789 clinical isolate, OD600, 24 h (AID 1089).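 Note: growth of clinical yeast isolate S. cerevisiae YJM 789 seeded 1000 cells per well; test concentration not given here.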 The settings on record: S. cerevisiae YJM789 growth, higher = more signal, called active from +8 up or from −8 down.
Take `COc1cc2c(cc1O)C(C)N(Cc1ccc([N+](=O)[O-])o1)CC2` (centres undefined): the z-score was -0.337 (inactive).

As for `COCCOC(=O)N1C(=O)[C@@]2(c3cc(C#Cc4ccc(OC)cc4)ccc31)[C@H](c1ccc(O)cc1)N1[C@H](c3ccccc3)[C@H](c3ccccc3)OC(=O)[C@H]1[C@@H]2C(=O)N1CCCCCCC1`, the z-score is -0.158 (inactive).

As for `COc1ccc([Si](C)(C)[C@@H]2[C@@H](CC(=O)N(CCO)Cc3ccccc3)O[C@]3(C(=O)N(Cc4cccc(N5C(=O)c6cccc7cccc5c67)c4)c4ccccc43)[C@H]2C)cc1`, the z-score is 0.121 (inactive).

As for `Cc1ccc(S[C@]2(C(=O)O)CC(=O)N(Cc3ccccc3Cl)[C@@H]2c2ccc(CO)cc2I)cc1`, the z-score is -0.923 (inactive).

In the case of `COC(=O)C1=CC(CCCO)=CC(C2CC2)N(C)C=C1C(=O)OC` (centres undefined), the z-score was -1.81 (inactive).

On to `COCCOC(=O)N1C(=O)[C@@]2(c3cc(C#CCC(C(=O)OC)C(=O)OC)ccc31)[C@H](C(=O)N1CCc3cc(OC)c(OC)cc3C1)[C@H]1C(=O)O[C@H](c3ccccc3)[C@H](c3ccccc3)N1[C@@H]2c1ccc(OCCO)cc1`, for which the z-score was 1.94 (inactive).

As to `COc1ccc([Si](C)(C)[C@H]2[C@H](CCO)O[C@@]3(C(=O)N(Cc4cccc(N5C(=O)COc6ccccc65)c4)c4ccccc43)[C@@H]2C)cc1`, the z-score is 1.5 (inactive).

Take `CN(C)CCCNC(=O)[C@@]1(C)c2ccccc2C(=O)N(Cc2ccccc2)[C@H]1c1ccc(CO)cc1`: the z-score is -0.466 (inactive).

For `COC(=O)c1c2oc(c1C(=O)OC)C(=O)N(Cc1ccccc1)Cc1cn(nn1)C[C@H](Cc1ccccc1)NC(=O)N[C@H](CO)CC2`, the z-score is -3.16 (inactive).

For the compound `[N-]=[N+]=NCc1ccccc1[C@H]1OC(c2ccc(OCCCO)cc2)=N[C@@]1(CCS(=O)(=O)c1ccccc1)C(=O)N1CCCCC1`, the z-score was 0.341 (inactive).

For the compound `O=C(CS)NCCCCCNC(=O)[C@@H]1C[C@@H]2C(=O)N3CCC[C@H]3C(=O)N2[C@@H]1c1cccc(OCCO)c1`, the z-score was 0.147 (inactive).

Regarding `COCCOC(=O)N1C(=O)[C@@]2(c3cc(C#CCCO)ccc31)[C@H](C(=O)Nc1nc3ccccc3s1)[C@H]1C(=O)O[C@H](c3ccccc3)[C@H](c3ccccc3)N1[C@@H]2c1ccccc1OCCO`, the z-score was 2.53 (inactive).

As to `C[C@@H]1NC(=O)[C@@]23C(=O)N[C@@H](Cc4ccccc4)C2[C@H](C)[C@@]2(C)O[C@H]2C3/C=C/C/C=C\CNC(=O)[C@@H]2CCCN2C1=O` (some centres undefined), the z-score is -0.498 (inactive).

`CCC[C@@H]1C[C@@]1(CCC)[C@@H](NC(=O)OCc1ccccc1)c1ccc(-c2ccccc2)cc1`: the z-score is -0.979 (inactive).

For the compound `CC[C@H]1C2=C3C(CC[C@H]4C(OCc5ccc(F)cc5C(F)(F)F)OC[C@](C)([C@@H]34)N(C(=O)OC(C)(C)C)C2)C(COC)C1COC` (some centres undefined), the z-score was 0.242 (inactive).

Source of the values: PubChem BioAssay.
